The text below walks through data of PubChem BioAssay (NCATS).

Several values for one entry are separate records, joined by “and”; a condition that tells them apart may be missing. Identical values can stand only once. Unmarked numbers belong to inactive results. The call rests on the fitted dose curve; in most records, active means well fitted activation curve with a large enough effect; inconclusive means small, poorly fitted or top-dose-only effect; inactive means no such curve, though single readings can be large or run the other way.

This assay deals with Cytochrome P450 3A4 (Homo sapiens) (UniProt P08684). Kind of assay: qHTS Assay for Activators of Cytochrome P450 3A4 (AID 885). Further: nearly all actives have a fitted effect of over 65% in size. To be noted: recombinant CYP3A4, Luciferin-PPXE luminescence, 60 min; series mostly up to 57.1 µM; activity change, positive = activation: at the top concentration. An outline of the steps: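 20nM CYP3A4 + 25uM Luciferin-PPXE (=KM), 200mM KPO4; cpd 10 min RT; NADPH regen, 60 min RT; stop w/ detection buffer, 20 min; luminescence. Normalized to 57 uM ketoconazole.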
Sequence of Cytochrome P450 3A4 (Homo sapiens) (P08684 whole entry, looked up): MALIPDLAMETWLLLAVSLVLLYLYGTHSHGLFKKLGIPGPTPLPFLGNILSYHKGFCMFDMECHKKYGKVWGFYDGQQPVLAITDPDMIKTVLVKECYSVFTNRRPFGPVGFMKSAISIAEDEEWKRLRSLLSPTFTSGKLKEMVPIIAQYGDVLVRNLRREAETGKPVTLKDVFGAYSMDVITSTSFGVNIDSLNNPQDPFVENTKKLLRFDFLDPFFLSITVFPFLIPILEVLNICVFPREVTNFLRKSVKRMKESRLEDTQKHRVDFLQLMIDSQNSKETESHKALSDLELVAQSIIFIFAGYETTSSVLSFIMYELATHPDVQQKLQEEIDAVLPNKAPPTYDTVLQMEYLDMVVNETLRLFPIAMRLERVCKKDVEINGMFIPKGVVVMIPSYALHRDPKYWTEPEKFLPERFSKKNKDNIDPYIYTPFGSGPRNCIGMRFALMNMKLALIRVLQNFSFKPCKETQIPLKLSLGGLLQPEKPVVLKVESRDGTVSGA
For `C=CCc1cccc(C2C(C)CCC3C(=O)N4C(Cc5c([nH]c6ccccc56)C4c4cc(OC)c(OC)c(OC)c4)C(=O)N32)c1` (stereo not given), the activity change, positive = activation was -74.3% [at 11.4 µM].

As to `COc1ccc(O[C@H]2C=C[C@@H](c3ccccc3)O[C@@H]2CO/N=C(\C)CCN2CCCCc3nc(C)c(C)cc32)cc1`, the activity change, positive = activation was -86.9% [at 11.4 µM].

In the case of `COc1ccc(O[C@H]2C=C[C@@H](c3ccccc3)O[C@H]2COC(=O)CC/C(C)=N\O[C@@H](C)c2cn([C@H]3COC[C@H]3O)nn2)cc1`, the activity change, positive = activation is -77.3% [at 11.4 µM].

With `COC(=O)C[C@@H]1O[C@H]1[C@H](C)[C@@H](OC)C(C)C`, the activity change, positive = activation was -66.6% [at 11.4 µM].

For `COC(=O)C/C=C\[C@@H](C)[C@@H](/C=N\OC[C@@H]1O[C@H](c2ccccc2)C=C[C@@H]1Oc1ccc(OC)cc1)NS(=O)(=O)c1ccc(C)cc1`, the activity change, positive = activation is -96.1% [at 11.4 µM].

For the compound `C=CC(C1=CC(=O)C(OC)=CC1=O)c1ccc(OC)cc1` (stereo not given), the “activity change, positive = activation” value was -65.2%.

For the compound `CC(=O)OCC1OC(c2ccc3c(c2)OCO3)C=CC1OC(C)=O` (stereo not given), the activity change, positive = activation was -75.4% [at 11.4 µM].

With `COc1ccc(O[C@H]2C=C[C@@H](c3ccccc3)O[C@@H]2CO/N=C(\C)CCN2CCCc3nc(C)c(C)cc32)cc1`, the activity change, positive = activation is -63.6% [at 11.4 µM].

As to `O=C1C=CC(=C(c2ccc(O)cc2)c2ccc(O)cc2)C=C1`, the “activity change, positive = activation” value is -77%.

On to `C=C(C)C(O)/C=C/c1cccc(OC)c1` (stereo not given), for which the activity change, positive = activation was -69.2% [at 11.4 µM].

With `C=CC[C@@H]1C=C[C@H](Oc2ccc(C)cc2)[C@H](COC(=O)NCc2cccc3ccccc23)O1`, the activity change, positive = activation was -96.8% [at 11.4 µM].

Take `COc1ccc(O[C@H]2C=C[C@@H](c3ccccc3)O[C@H]2COC(=O)CC/C(C)=N\O[C@@H](C)CN2CCCCc3nc(C)c(C)cc32)cc1`: the activity change, positive = activation was -114% [at 11.4 µM].

As for `COc1cc(OC)c2c(OC)c(-c3ccc4c(c3)OCO4)c(=O)oc2c1`, the “activity change, positive = activation” value was -103%.

`COc1ccc(O[C@H]2C=C[C@@H](c3ccccc3)O[C@H]2COC(=O)CC/C(C)=N/O[C@@H]2O[C@H](COC(C)=O)[C@H](OC(C)=O)[C@H](OC(C)=O)[C@H]2OC(C)=O)cc1`: the activity change, positive = activation is -91.6% [at 11.4 µM].

Consider `COc1ccc(O[C@H]2C=C[C@@H](c3ccccc3)O[C@H]2CO/N=C\C[C@@H]2C=C[C@H](OC(C)=O)[C@H](COC(C)=O)O2)cc1`, for which the activity change, positive = activation was -90.6% [at 11.4 µM].

On to `CCO[C@H](c1cc(OC)cc([N+](=O)[O-])c1OC)[C@H](C)/C=C\CC(=O)OC`, for which the activity change, positive = activation was -72.1% [at 11.4 µM].

For the compound `COc1cc2c(cc1OC)-c1c(oc3cc(O)cc(O)c3c1=O)CO2`, the “activity change, positive = activation” value is -85.2%.

Turning to `OCC1OC(c2ccc3c(c2)OCO3)C=CC1Oc1cc(Cl)cc(Cl)c1` (stereo not given), the activity change, positive = activation is -90.6% [at 11.4 µM].

Consider `C=CCOC(=O)C(C(C)=O)C(NC(=O)OC)c1ccc(F)cc1` (stereo not given), for which the activity change, positive = activation was -78% [at 11.4 µM].

Take `COC(=O)C/C=C\[C@@H](C)[C@@H](/C=N\OC[C@@H]1O[C@H](c2ccccc2)C=C[C@@H]1Oc1ccc(OC)cc1)OC`: the activity change, positive = activation is -96.1% [at 11.4 µM].

Turning to `COc1cc(O)c(C(=O)/C=C/c2ccc(O)c(OC)c2)c(OC)c1`, the “activity change, positive = activation” value is -99.4%.

Regarding `CCCNC(=O)OC[C@@H]1O[C@H](CCO/N=C\[C@@H](C)[C@H](OCc2ccccc2)C(C)C)C=C[C@@H]1Oc1ccc(OC)cc1`, the activity change, positive = activation is -83.7% [at 11.4 µM].

As to `COc1ccc(C#CC2C=CC(Oc3cc(C)cc(C)c3)C(CO)O2)cc1` (stereo not given), the activity change, positive = activation is -94.5% [at 11.4 µM].

In the case of `COc1ccc(/C=C/N(CCc2ccc(OC)c(OC)c2)C(=O)C(F)(F)F)cc1`, the activity change, positive = activation is -97.3% [at 11.4 µM].

Consider `C/C=C/OC(=O)NC(c1ccccc1)[C@@]1(C(=O)OCC)CCCC1=O` (stereo not given in full), for which the activity change, positive = activation is -71.4% [at 11.4 µM].

For `COc1ccc2c(c1)OC/C(=C/c1ccc(OC)c(OC)c1)C2=O`, the “activity change, positive = activation” value is -115%.

Turning to `C=CCC1C=CC(Oc2ccc(OC)cc2)C(COC(=O)c2ccc(Br)cc2)O1` (stereo not given), the activity change, positive = activation is -92.4% [at 11.4 µM].

`COc1cccc([C@@H]2Oc3ccc(OC)cc3/C(=N/OC[C@@H](O)COCc3ccco3)[C@@H]2O)c1`: the activity change, positive = activation was -84.1% [at 11.4 µM].

With `COCOc1ccc(Br)cc1C(=O)[C@H]1O[C@H]1c1cccc(OC)c1`, the activity change, positive = activation is -113% [at 11.4 µM].

On to `CCCCC#CC1C=CC(Oc2ccc(OC)cc2)C(CO)O1` (stereo not given), for which the activity change, positive = activation is -94.2% [at 11.4 µM].

Turning to `C[C@@H](c1ccccc1)N1C(=O)[C@H]2[C@H]3[C@H](O)[C@H](O)C/C(=N/OC[C@@H](O)COCc4ccco4)[C@@H]3CC[C@@H]2C1=O`, the activity change, positive = activation is -82.9% [at 11.4 µM].

Take `Cc1ccc(S(=O)(=O)N[C@H]2COC(=O)[C@@H](Cc3ccccc3)NC(=O)[C@@H](C)COC(=O)C/C=C\[C@@H]2C)cc1`: the activity change, positive = activation is -80.1% [at 11.4 µM].

Take `CC1(C)C(=O)C=C[C@@]2(C)C1C=C[C@@]1(C)C2CC[C@@]2(C)C(c3ccoc3)OC(=O)C3OC312` (stereo not given in full): the “activity change, positive = activation” value was -88.2%.

`COc1cccc(-c2cc(=O)c3ccc(OC)cc3o2)c1`: the “activity change, positive = activation” value was -99.1%.

For `COc1ccc(O[C@H]2C=C[C@@H](c3ccccc3)O[C@H]2CO/N=C2/[C@H]3O[C@@H]3[C@@H](O)[C@H]3[C@H]2CCn2c(=O)n(-c4ccccc4)c(=O)n23)cc1`, the activity change, positive = activation was -86.5% [at 11.4 µM].

`COc1cccc([C@@H]2Oc3ccc(OC)cc3/C(=N/O[C@@H](C)c3cc(-c4c(C)cc(C)cc4C)no3)[C@@H]2O)c1`: the activity change, positive = activation was -90.1% [at 11.4 µM].

With `COc1cc(OC)c2c(=O)c(-c3ccc4c(c3)OCO4)coc2c1`, the “activity change, positive = activation” value is -99%.

In the case of `CCCNC(=O)OC[C@@H]1O[C@H](CCO/N=C2\c3cc(OC)ccc3O[C@H](c3cccc(OC)c3)[C@H]2O)C=C[C@@H]1Oc1ccc(OC)cc1`, the activity change, positive = activation is -120% [at 11.4 µM].

As for `COC(=O)[C@@H]1CC[C@H](C)[C@@H](c2ccc(C)cc2)N1C(=O)c1ccc(/C=N\O[C@@H](C)c2cn([C@H](CO)Cc3ccccc3)nn2)cc1`, the activity change, positive = activation was -62.7% [at 11.4 µM] and -101% [at 11.4 µM].

Turning to `CC(C)(C)c1ccc(OC2C(O)COC2/C=C/C#Cc2ccccc2)cc1` (stereo not given), the activity change, positive = activation was -77.1% [at 11.4 µM] and -67.5% [at 11.4 µM].
